Among the data in PubChem BioAssay (NCI) are growth values, retold here.

Compounds without any hit were thinned out: in the full panel of roughly 83,000, 20% have a hit.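 A percent growth of 40 corresponds to 60% growth inhibition; 0 means no net growth; -100 means all cells died. Active threshold: below 10.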 Unmarked numbers belong to inactive results. Calls of active or inactive are those of the source.

For the assay, the system named is HL-60(TB) leukemia. Nature of the assay: NCI-60 one-dose screen, 48 h (100 = growth as untreated, 0 = no growth, -100 = all killed). To be noted: 10 µM unless noted.
For the molecule `COc1ccc(-c2cc(-c3cc(C(=O)c4ccccc4)n4ccc(C)cc34)nc(N)c2C#N)cc1`, the growth was 99.7%.

Turning to `Cc1sc(C(NC(=O)OCCn2c([N+](=O)[O-])cnc2C)C(F)(F)Cl)nc1-c1ccc(OC(F)(F)F)cc1` (configuration not stated), the growth was -6.23% (active).

For `O=C(Cn1nc(-c2ccccc2)ccc1=O)NN1C(=O)c2ccccc2C1=O`, the growth was 101%.

Turning to `O=C1CCC(N2C(=O)c3cccc(NCCCCCC(=O)N4CCN(c5ccc6nc7c(nc6c5C(F)(F)F)C(=O)c5ncccc5C7=O)CC4)c3C2=O)C(=O)N1` (configuration not stated), the growth is -25.2% (active).

Consider `CC12CC[C@@H]3[C@]4(C)COC(c5cn[nH]c5-c5ccc(Cl)cc5)O[C@@H]4CC[C@@]3(C)[C@@H]1CC(C1=CCOC1=O)O2` (some centres not stated), for which the growth is 3.37% (active).

As for `COc1cc(C2CC(c3cc(OC)c(OC)c(OC)c3)=NN2C(C)=O)ccc1OCc1ccccc1` (configuration not stated), the growth was 21.5%.

In the case of `O=C(N/N=C/c1occc1Br)c1[nH]c2ccc(Br)cc2c1-c1ccccc1`, the growth is -34.2% (active).

As to `COc1cc(/C=N/NC(=O)c2ccc(OCc3nc4ccc(C)cc4[nH]3)cc2)cc(OC)c1OC`, the growth is 33.5%.

As for `CCOC(=O)C1=C(N)N(c2ccccc2)C2=C(C(=O)CC(C)(C)C2)C1c1ccc(Cl)cc1Cl` (configuration not stated), the growth was 1.24% (active).

For `Cc1ccc(S(=O)(=O)N(CCn2ccnc2[N+](=O)[O-])CCn2ccnc2[N+](=O)[O-])cc1`, the growth is 94.6%.

As to `Cc1cc2nc3c4ccccc4n(CC4=NCCN4)c3nc2cc1C`, the growth was -55.6% (active).

For `O=C(CSc1nnc(-c2ccc(-c3nc4ccc(Cl)cc4[nH]3)cc2)o1)Nc1ccc(Br)cc1`, the growth is 29.7%.
